In PubChem BioAssay (NCI):
Compounds without any hit were thinned out: in the full panel of roughly 83,000, 20% have a hit.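 Assay: single dose, 48 h. Readout: percent growth (0 = no net growth; negative = cell death). Active: <10.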 Active and inactive are the calls of the source.

Legend:
Assay in all cases: NCI-60 one-dose screen, 48 h (100 = growth as untreated, 0 = no growth, -100 = all killed)
Details in all cases: 10 µM unless noted
[1] = tested on: BT-549 breast
[2] = tested on: MDA-MB-435 melanoma
[3] = tested on: SW-620 colon
[4] = tested on: MCF7 breast
[5] = tested on: HCT-116 colon
[6] = tested on: HCC-2998 colon
[7] = tested on: KM12 colon

Measured: growth

O=C1NCN(CCO)CN1
inactive: [1] 75.9% | [2] 97.1% | [3] 102% | [4] 94.1% | [5] 106% | [6] 100% | [7] 108%

O=C(Cn1ccnc1)NC(c1ccccc1)c1ccccc1
inactive: [1] 105% | [2] 99.4% | [3] 106% | [4] 100% | [5] 106% | [6] 97.6% | [7] 103%

CN(C)c1nc(N)nc(Cn2c(-c3nonc3N)nc3ccccc32)n1
active: [2] 7.85%
inactive: [1] 91.8% | [3] 52.4% | [4] 66.5% | [5] 71.5% | [6] 82.7% | [7] 55.4%

CN(C)c1ccc2c(c1)/C(=N/O)c1ccccc1-2
inactive: [1] 91.7% | [3] 50.3% | [4] 19.9% | [5] 39.4% | [6] 101% | [7] 35.2%
active: [2] -8.86%

COc1cc(/C=C2\COc3ccc(O)c(O)c3C2=O)cc(OC)c1
inactive: [4] 16.7% | [6] 25.1%
active: [1] 3.92% | [2] 0.577% | [3] -19.3% | [5] -56% | [7] -11.1%

Oc1ccc(Cc2ccc(O)c(C3CC(c4ccc(Cl)cc4)=NN3)c2)cc1C1CC(c2ccc(Cl)cc2)=NN1 (configuration not stated)
inactive: [1] 36.2% | [3] 13.6% | [4] 17.5% | [6] 11.3% | [7] 12%
active: [2] 3.35% | [5] 1.4%

ClC1C2CC(c3ccccc32)C1Cl (configuration not stated)
inactive: [1] 102% | [2] 120% | [3] 110% | [4] 103% | [5] 105% | [6] 110% | [7] 116%

CCSc1nnc2n(Cc3ccccc3)c(=O)c3c(C)c(C(N)=O)sc3n12
inactive: [1] 88.9% | [2] 105% | [3] 109% | [4] 96.8% | [5] 100% | [6] 101% | [7] 105%

COc1ccc2c(c1)[nH]c(=O)c1c3cc(OC)c(OC)cc3cn21
inactive: [1] 10.5% | [3] 31.7% | [4] 17.5% | [6] 25.8%
active: [2] -20.3% | [5] -18.8% | [7] -33%

COc1cccc(/C=C2\COc3ccc(O)c(O)c3C2=O)c1OC
inactive: [1] 35.3% | [4] 16.7% | [6] 78.6% | [7] 12.9%
active: [2] 9.09% | [3] 4.8% | [5] -48.4%

O=C(Nc1cccc([N+](=O)[O-])c1)c1cccc(C(=O)Nc2cccc([N+](=O)[O-])c2)c1
active: [1] -4.34%
inactive: [2] 83.1% | [3] 92.8% | [4] 68.3% | [5] 78.4% | [6] 88.2% | [7] 87.6%

OCc1nnn(-c2ccccc2)c1CO
inactive: [1] 157% | [2] 114% | [3] 105% | [4] 106% | [5] 105% | [6] 119% | [7] 116%

Nc1ccc(C2=NN(c3ccccc3)C(c3ccc(Cl)cc3)C2)cc1 (configuration not stated)
active: [5] -57.3%
inactive: [1] 70.4% | [2] 49.9% | [3] 41.2% | [4] 14.5% | [6] 76.8% | [7] 18.3%

CC/C(=C\c1ccc(N(C)C)cc1)c1ccncc1
inactive: [1] 65.8% | [3] 19.9% | [4] 28.8% | [5] 22.2% | [6] 66.6% | [7] 20.4%
active: [2] -6.41%

O=C1C[C@@H]2/C(=C(O)\C=C\c3ccccc3)C(=O)C=C[C@@H]2O1
active: [1] -40.5% | [2] -31.6% | [3] -33.2% | [4] 6.03% | [5] -90.6% | [7] -91%
inactive: [6] 99.6%

O=C(Nc1ccc(OCc2nnc(-c3ccccc3)o2)c(F)c1)Nc1ccc(Cl)c(C(F)(F)F)c1
inactive: [1] 68.3% | [2] 27.5% | [3] 17.6% | [6] 14.4%
active: [4] 8.14% | [5] 9.64% | [7] 1.65%
